Experimental data reported in the supplement of paper PMC10849652.
Targets with a hit are over-represented here; the source holds about 7,900 in all. About 0.6% of all pairs of compound and target were hits. A number with no mark means an inactive call.

Tests used:
Assay in all cases: log2 fold change, soluble protein after heating vs DMSO (PISA); higher = thermal stabilisation; K562 cells, 10 uM, 30 min; active = over 0.2 and 3.5 SD of the protein, either way, in both replicates (recomputed)
[1] = compound: CC[C@@H]1C(=O)N(C)c2cnc(Nc3ccc(C(=O)NC4CCN(C)CC4)cc3OC)nc2N1C1CCCC1
How it was run: (§1)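 Values are thermal stability changes relative to control samples and are taken from duplicates. They are stated as log2 fold changes. Before quantification by TMTpro 16plex LC-MS/MS with equalised channel sums, K562 cells at 2×10^6 cells/mL were treated with 10 μM compound for 30 min, heated in aliquots for 3 min across 48°C-58°C, pooled, extracted in PBS with 0.5% NP-40 at 4°C, and centrifuged at 21,000xg for 90 min to give the soluble supernatant.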

volasertib = compound: CC[C@@H]1C(=O)N(C)c2cnc(Nc3ccc(C(=O)N[C@H]4CC[C@H](N5CCN(CC6CC6)CC5)CC4)cc3OC)nc2N1C(C)C [volasertib]
How it was run: as §1

[2] = compound: CC[C@H](C)N1C=C(C2=C(C=C(C=C21)C3=CN=C(C=C3)N4CCNCC4)C(=O)NCC5=C(C=C(NC5=O)C)C)C
How it was run: as §1

epoxomicin = compound: CC[C@H](C)[C@@H](C(=O)N[C@@H]([C@@H](C)O)C(=O)N[C@@H](CC(C)C)C(=O)[C@]1(CO1)C)NC(=O)[C@H]([C@@H](C)CC)N(C)C(=O)C [epoxomicin]
How it was run: as §1

[3] = compound: CCn1c(C(=O)N(C2CC2)C2CC2)cc2c3c(ncn3C)c(Nc3cc(C)n(C)n3)nc21
How it was run: as §1

[4] = compound: CCn1cc(-c2ccnc3[nH]c(-c4cccc(CN(C)C)c4)cc23)c(-c2ccc(NC(=O)N(C)C)cc2)n1
How it was run: as §1

[5] = compound: CN(C)CC(=O)Nc1ccc2[nH]c(=O)c3ccccc3c2c1
How it was run: as §1

rosiglitazone = compound: CN(CCOC1=CC=C(C=C1)C[C@H]2C(=O)NC(=O)S2)C3=CC=CC=N3 (racemic) [rosiglitazone]
How it was run: as §1

[6] = compound: CN1C2=C(C3=C1C(=O)N(N=C3)CC4=CC(=CC=C4)N)SC(=C2)S(=O)C
How it was run: as §1

[7] = compound: CN1CCC(CNc2ccc3ncc(-c4cccc(OC(F)(F)F)c4)n3n2)CC1
How it was run: as §1

saracatinib = compound: CN1CCN(CCOc2cc(OC3CCOCC3)c3c(Nc4c(Cl)ccc5c4OCO5)ncnc3c2)CC1 [saracatinib]
How it was run: as §1

sotrastaurin = compound: CN1CCN(c2nc(C3=C(c4c[nH]c5ccccc45)C(=O)NC3=O)c3ccccc3n2)CC1 [sotrastaurin]
How it was run: as §1

alvocidib = compound: CN1CC[C@H](c2c(O)cc(O)c3c(=O)cc(-c4ccccc4Cl)oc23)[C@H](O)C1 [alvocidib]
How it was run: as §1

Tubastatin A = compound: CN1CCc2c(c3ccccc3n2Cc2ccc(C(=O)NO)cc2)C1 [Tubastatin A]
How it was run: as §1

[8] = compound: CNC(=O)C1=CC=CC=C1NC2=NC(=NC=C2Cl)NC3=C(C=C(C=C3)N4CCOCC4)OC
How it was run: as §1

defactinib = compound: CNC(=O)c1ccc(Nc2ncc(C(F)(F)F)c(NCc3nccnc3N(C)S(C)(=O)=O)n2)cc1 [defactinib]
How it was run: as §1

rucaparib = compound: CNCc1ccc(-c2[nH]c3cc(F)cc4c3c2CCNC4=O)cc1 [rucaparib]
How it was run: as §1

[9] = compound: CNc1nc(-c2ccc3c(N)n[nH]c3c2)cc(N2C[C@@H](C(=O)NC3CCCCC3)CC[C@H]2C)n1
How it was run: as §1

encorafenib = compound: COC(=O)N[C@@H](C)CNc1nccc(-c2cn(C(C)C)nc2-c2cc(Cl)cc(NS(C)(=O)=O)c2F)n1 [encorafenib]
How it was run: as §1

[10] = compound: COC(=O)[C@H](CCSC)NC(=O)C1=C(C=C(C=C1)NC[C@H](CS)N)C2=CC=CC=C2
How it was run: as §1

UniProt Q9Y2I8, sequence (Q9Y2I8 whole entry, looked up): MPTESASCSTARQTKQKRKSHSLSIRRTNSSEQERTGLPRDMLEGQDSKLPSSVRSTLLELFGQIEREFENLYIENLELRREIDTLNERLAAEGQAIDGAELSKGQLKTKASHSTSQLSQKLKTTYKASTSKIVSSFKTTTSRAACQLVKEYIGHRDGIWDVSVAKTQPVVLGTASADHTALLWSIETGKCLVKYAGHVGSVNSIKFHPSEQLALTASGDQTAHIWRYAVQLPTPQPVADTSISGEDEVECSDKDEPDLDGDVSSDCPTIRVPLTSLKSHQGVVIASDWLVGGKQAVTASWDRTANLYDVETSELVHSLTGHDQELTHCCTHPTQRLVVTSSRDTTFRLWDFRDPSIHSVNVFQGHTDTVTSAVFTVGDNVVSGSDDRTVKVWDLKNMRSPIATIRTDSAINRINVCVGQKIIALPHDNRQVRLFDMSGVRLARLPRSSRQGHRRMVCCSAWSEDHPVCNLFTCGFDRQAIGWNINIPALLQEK
UniProt Q93008, sequence (Q93008 whole entry, looked up): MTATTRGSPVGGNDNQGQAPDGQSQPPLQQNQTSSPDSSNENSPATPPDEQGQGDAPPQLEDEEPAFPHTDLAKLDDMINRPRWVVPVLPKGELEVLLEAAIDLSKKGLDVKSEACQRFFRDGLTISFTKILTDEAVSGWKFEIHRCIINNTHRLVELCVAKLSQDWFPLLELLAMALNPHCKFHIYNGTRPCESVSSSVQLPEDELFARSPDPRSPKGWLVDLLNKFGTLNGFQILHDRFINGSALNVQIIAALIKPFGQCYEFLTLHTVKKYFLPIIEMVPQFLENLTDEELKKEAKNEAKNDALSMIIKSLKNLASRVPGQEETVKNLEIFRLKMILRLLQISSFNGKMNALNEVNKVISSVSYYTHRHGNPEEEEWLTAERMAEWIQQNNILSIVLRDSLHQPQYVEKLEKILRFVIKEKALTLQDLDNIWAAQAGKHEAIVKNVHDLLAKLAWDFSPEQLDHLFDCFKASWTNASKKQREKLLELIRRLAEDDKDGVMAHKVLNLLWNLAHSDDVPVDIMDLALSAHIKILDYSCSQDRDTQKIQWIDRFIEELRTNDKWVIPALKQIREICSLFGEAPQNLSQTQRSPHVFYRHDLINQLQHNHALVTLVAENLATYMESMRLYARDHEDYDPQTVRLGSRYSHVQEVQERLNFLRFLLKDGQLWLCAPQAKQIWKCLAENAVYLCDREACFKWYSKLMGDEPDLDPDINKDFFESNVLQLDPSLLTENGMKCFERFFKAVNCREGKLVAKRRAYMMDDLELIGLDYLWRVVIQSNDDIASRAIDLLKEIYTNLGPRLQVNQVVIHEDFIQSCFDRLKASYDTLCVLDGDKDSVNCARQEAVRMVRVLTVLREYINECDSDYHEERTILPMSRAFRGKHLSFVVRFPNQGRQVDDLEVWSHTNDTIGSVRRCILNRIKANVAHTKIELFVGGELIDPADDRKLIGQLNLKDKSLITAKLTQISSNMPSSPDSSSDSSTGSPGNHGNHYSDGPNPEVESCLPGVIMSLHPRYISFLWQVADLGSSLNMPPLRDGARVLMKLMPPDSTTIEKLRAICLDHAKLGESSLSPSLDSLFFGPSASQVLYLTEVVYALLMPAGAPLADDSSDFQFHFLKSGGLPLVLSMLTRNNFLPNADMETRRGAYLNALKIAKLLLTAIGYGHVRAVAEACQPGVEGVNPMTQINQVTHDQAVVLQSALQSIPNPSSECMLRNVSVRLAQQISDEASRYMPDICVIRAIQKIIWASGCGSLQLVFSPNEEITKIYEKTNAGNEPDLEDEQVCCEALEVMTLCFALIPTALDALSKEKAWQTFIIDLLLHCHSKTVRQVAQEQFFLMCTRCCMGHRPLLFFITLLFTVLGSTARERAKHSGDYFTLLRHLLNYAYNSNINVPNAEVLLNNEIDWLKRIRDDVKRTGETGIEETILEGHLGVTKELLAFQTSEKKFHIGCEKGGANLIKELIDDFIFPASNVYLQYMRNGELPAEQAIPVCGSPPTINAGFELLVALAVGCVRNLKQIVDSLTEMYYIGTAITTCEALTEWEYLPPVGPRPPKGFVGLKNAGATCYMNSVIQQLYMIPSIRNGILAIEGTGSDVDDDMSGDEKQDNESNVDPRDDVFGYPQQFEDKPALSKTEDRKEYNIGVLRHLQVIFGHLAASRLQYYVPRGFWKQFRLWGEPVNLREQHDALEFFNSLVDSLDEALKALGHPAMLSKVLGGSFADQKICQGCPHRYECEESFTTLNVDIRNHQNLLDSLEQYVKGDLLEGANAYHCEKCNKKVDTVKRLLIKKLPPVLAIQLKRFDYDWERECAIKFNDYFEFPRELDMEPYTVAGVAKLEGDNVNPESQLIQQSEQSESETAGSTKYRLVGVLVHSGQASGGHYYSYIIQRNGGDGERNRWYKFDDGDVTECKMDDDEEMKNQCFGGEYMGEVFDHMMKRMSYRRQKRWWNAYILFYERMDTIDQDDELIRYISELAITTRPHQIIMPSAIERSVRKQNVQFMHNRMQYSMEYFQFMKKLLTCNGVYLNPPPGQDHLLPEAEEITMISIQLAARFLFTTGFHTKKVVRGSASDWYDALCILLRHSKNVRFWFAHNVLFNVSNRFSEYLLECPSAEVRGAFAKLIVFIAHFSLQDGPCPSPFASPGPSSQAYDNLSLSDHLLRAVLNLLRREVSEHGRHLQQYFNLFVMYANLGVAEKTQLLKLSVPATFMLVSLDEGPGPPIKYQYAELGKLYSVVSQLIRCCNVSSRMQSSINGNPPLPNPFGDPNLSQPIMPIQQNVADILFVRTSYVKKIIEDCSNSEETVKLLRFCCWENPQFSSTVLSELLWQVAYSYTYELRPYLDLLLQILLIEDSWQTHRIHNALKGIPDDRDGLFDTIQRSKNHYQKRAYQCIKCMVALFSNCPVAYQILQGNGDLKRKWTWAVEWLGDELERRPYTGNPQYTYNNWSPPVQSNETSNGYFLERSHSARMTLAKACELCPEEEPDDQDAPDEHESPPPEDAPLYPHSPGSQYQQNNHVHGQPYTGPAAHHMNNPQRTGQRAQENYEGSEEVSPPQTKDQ
UniProt P0CG48, sequence (P0CG48 whole entry, looked up): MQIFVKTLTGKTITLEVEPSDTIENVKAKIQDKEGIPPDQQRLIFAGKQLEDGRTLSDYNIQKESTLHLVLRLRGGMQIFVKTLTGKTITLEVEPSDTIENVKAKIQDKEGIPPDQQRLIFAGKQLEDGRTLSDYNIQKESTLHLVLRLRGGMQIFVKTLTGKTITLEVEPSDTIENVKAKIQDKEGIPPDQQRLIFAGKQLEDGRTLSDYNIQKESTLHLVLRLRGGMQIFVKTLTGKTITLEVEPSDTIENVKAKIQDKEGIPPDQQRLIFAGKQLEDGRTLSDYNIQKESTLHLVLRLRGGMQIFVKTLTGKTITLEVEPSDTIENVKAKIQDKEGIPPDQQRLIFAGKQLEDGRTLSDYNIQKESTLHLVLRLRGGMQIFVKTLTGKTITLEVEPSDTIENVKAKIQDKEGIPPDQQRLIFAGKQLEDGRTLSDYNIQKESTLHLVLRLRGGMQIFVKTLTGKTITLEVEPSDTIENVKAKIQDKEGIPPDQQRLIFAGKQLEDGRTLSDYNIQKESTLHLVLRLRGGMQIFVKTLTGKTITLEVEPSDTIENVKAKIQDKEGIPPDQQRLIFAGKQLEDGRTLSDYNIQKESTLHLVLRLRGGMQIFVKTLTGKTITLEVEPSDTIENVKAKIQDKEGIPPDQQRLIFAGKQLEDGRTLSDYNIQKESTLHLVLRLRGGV
UniProt Q9H270, sequence (Q9H270 whole entry, looked up): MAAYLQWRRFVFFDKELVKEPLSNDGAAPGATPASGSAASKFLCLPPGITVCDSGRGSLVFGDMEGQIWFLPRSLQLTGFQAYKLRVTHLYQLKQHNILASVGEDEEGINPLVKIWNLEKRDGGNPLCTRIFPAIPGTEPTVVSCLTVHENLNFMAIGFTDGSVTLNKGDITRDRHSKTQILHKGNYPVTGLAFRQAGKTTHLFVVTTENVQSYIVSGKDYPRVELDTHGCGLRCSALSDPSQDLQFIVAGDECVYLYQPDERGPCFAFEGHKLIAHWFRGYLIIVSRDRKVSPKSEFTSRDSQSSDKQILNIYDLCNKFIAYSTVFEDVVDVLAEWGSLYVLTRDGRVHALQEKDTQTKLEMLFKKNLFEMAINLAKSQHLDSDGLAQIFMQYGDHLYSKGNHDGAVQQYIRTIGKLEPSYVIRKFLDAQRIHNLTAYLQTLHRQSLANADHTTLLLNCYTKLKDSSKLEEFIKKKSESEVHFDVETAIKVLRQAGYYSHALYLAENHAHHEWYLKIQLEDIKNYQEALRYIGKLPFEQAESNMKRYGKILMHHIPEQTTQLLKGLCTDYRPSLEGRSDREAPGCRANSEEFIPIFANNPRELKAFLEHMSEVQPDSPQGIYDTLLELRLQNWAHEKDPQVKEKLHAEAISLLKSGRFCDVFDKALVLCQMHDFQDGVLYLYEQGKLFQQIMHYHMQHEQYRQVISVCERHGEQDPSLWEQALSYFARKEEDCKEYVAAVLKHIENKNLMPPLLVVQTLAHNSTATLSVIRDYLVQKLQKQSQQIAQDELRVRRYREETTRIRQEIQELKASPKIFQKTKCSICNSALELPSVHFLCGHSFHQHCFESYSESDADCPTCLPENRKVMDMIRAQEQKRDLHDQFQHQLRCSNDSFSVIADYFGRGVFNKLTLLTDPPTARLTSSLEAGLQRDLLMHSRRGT
UniProt Q9BXJ8, sequence (Q9BXJ8 whole entry, looked up): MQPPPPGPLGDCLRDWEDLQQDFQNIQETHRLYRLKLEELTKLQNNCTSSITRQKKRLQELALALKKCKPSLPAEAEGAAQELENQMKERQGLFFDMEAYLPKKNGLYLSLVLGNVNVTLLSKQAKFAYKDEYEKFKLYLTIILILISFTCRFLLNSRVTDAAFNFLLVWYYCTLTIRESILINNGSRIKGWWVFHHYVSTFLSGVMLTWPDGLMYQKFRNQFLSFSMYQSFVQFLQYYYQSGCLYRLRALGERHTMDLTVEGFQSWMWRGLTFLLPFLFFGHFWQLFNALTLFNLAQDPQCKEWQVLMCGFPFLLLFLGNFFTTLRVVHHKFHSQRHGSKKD

Row | Target | log2 fold change [1] | log2 fold change (volasertib) | log2 fold change [2] | log2 fold change (epoxomicin) | log2 fold change [3] | log2 fold change [4] | log2 fold change [5] | log2 fold change (rosiglitazone) | log2 fold change [6] | log2 fold change [7] | log2 fold change (saracatinib) | log2 fold change (sotrastaurin) | log2 fold change (alvocidib) | log2 fold change (Tubastatin A) | log2 fold change [8] | log2 fold change (defactinib) | log2 fold change (rucaparib) | log2 fold change [9] | log2 fold change (encorafenib) | log2 fold change [10]
1 | WDR37 isoform 2 (UniProt Q9Y2I8) | 0.078 | -0.022 | -0.005 | -0.049 | 0.007 | -0.049 | -0.004 | 0.078 | 0.246 | -0.005 | -0.094 | -0.01 | 0.207 | -0.019 | -0.077 | 0 | 0.064 | -0.108 | 0.084 | -0.007
2 | XPO5 (UniProt Q9HAV4) | -0.122 | -0.263 (active) | 0.063 | 0.073 | 0.01 | -0.04 | 0.018 | 0.035 | -0.027 | -0.302 (active) | 0 | -0.087 | -0.102 | -0.03 | 0.008 | -0.142 | -0.028 | 0.026 | 0.054 | -0.004
3 | UBE4A isoform 2 (UniProt Q14139) | -0.126 | -0.584 (active) | 0.123 | 0.087 | -0.114 | -0.055 | 0.053 | 0.05 | 0.159 | -0.436 (active) | -0.024 | -0.148 | 0.145 | -0.009 | 0.006 | -0.017 | 0.021 | -0.079 | 0.03 | -0.078
4 | VARS2, A0A0G2JL52 | -0.024 | 0.001 | 0.08 | 0.011 | 0.006 | -0.013 | 0.007 | 0.03 | -0.016 | -0.126 | 0.007 | -0.019 | -0.005 | -0.026 | -0.019 | -0.005 | 0.02 | 0.012 | -0.004 | -0.041
5 | USP9X (UniProt Q93008) | -0.108 | -0.382 (active) | 0.038 | 0.01 | -0.027 | -0.056 | 0.01 | 0.037 | -0.028 | -0.21 | -0.006 | -0.073 | -0.056 | -0.014 | -0.022 | -0.03 | 0.032 | -0.003 | 0.082 | -0.009
6 | TTC4 (UniProt O95801) | -0.173 | -0.316 (active) | 0.103 | 0.054 | -0.025 | -0.039 | 0.061 | 0.052 | -0.02 | -0.11 | -0.09 | -0.11 | -0.146 | 0.055 | 0.078 | -0.169 | 0.04 | 0.051 | 0.049 | -0.055
7 | TRMT61A (UniProt Q96FX7) | 0.044 | 0.161 | 0.022 | -0.061 | 0.028 | 0.043 | -0.098 | -0.105 | 0.099 | -0.001 | -0.018 | -0.002 | 0.134 | 0.08 | -0.038 | 0.138 | 0.286 | 0.02 | -0.03 | 0.039
8 | UTP4 (UniProt Q969X6) | 0.032 | 0.006 | -0.017 | -0.02 | 0.001 | 0.043 | -0.036 | -0.006 | -0.061 | 0.233 (active) | 0.05 | 0.013 | 0.104 | -0.097 | 0.015 | 0.178 | 0.086 | 0.002 | -0.016 | 0.041
9 | TMEM120A (UniProt Q9BXJ8) | 0.127 | -0.053 | 0.119 | 0.198 | -0.011 | -0.128 | 0.015 | 0.149 | -0.061 | 0.07 | 0.036 | -0.098 | -0.084 | 0.069 | -0.013 | -0.104 | -0.559 (active) | -0.036 | 0.184 | -0.047
10 | UBR2 (UniProt Q8IWV8) | 0.046 | -0.104 | -0.004 | 0.196 | -0.026 | -0.039 | -0.076 | 0.063 | 0.114 | -0.063 | -0.065 | -0.024 | 0.132 | 0.098 | -0.014 | -0.052 | -0.012 | 0.145 | 0.143 | 0.085
11 | WDR46 (UniProt O15213) | 0.195 | 0.073 | -0.085 | -0.417 | 0.008 | 0.288 | -0.2 | -0.077 | 0.311 | 0.389 | -0.095 | 0.003 | 0.387 | 0.101 | 0.101 | 0.39 | 0.289 | 0.084 | 0.128 | -0.015
12 | WNK1 isoform 7 (UniProt Q9H4A3) | -0.021 | -0.01 | 0.04 | 0.013 | -0.012 | -0.005 | 0.005 | 0.015 | -0.001 | 0.019 | 0.022 | 0.003 | -0.007 | -0.005 | -0.047 | 0.003 | 0.013 | -0.035 | 0.012 | 0.006
13 | UCHL5 (UniProt Q9Y5K5) | -0.113 | -0.295 (active) | 0.074 | 0.116 | -0.017 | -0.028 | 0.04 | 0.03 | -0.003 | -0.099 | -0.044 | -0.057 | -0.097 | 0.148 | 0.013 | -0.107 | 0.074 | -0.001 | 0.091 | -0.028
14 | TTI1 (UniProt O43156) | -0.208 | -0.431 (active) | 0.08 | -0.024 | -0.083 | -0.038 | 0.048 | 0.04 | 0.134 | -0.134 | -0.065 | -0.128 | 0.017 | -0.007 | -0.058 | -0.046 | 0.237 | 0.053 | 0.068 | 0.004
15 | VPS11 (UniProt Q9H270) | -0.284 (active) | -0.53 (active) | 0.14 | 0.025 | -0.097 | -0.074 | 0.059 | 0.077 | 0.03 | -0.244 | -0.003 | -0.08 | -0.061 | 0.004 | -0.018 | -0.066 | 0.082 | -0.021 | 0.023 | -0.01
16 | UBC (UniProt P0CG48) | 0.065 | 0.087 | 0.015 | 0.401 (active) | 0.026 | 0.024 | 0.003 | 0.003 | -0.023 | 0.158 | -0.106 | 0.042 | -0.049 | 0.252 | 0.002 | 0.031 | 0.053 | 0.017 | -0.124 | 0.005
